Among the test systems are DU-145 prostate; K-562 leukemia; MALME-3M melanoma; MDA-MB-231 breast; RXF 393 renal; SF-268 CNS; SF-295 CNS; SF-539 CNS; UACC-257 melanoma; M14 melanoma.
Holding throughout (test): NCI-60 one-dose screen, 48 h (100 = growth as untreated, 0 = no growth, -100 = all killed)
What all share (settings): 10 µM unless noted

Compounds without any hit were thinned out: in the full panel of roughly 83,000, 20% have a hit.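 Negative percent growth values reflect cell death: -40 means 40% of the cells present at the start died, and -100 means all died.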 Values without a mark were called inactive. The source made the active and inactive calls. The calls were made as follows: active = growth percent below 10; inactive = the rest.

`N#CCN1C(=O)C2C3=C(CCCC3)SC2N=C1CN1CCCC1` (stereo not given): the growth is 99.7% in the test on DU-145 prostate; 70.1% with K-562 leukemia; 111% with MALME-3M melanoma; 94.9% with MDA-MB-231 breast; 88.6% with RXF 393 renal; 118% in the test on SF-268 CNS. Moreover, the growth was 107% with SF-295 CNS, 92.5% in the test with SF-539 CNS, 96.8% in the test with UACC-257 melanoma and 120% in the test with M14 melanoma.

Regarding `COc1cc(/C=C/C(=O)c2cccc(-n3cc(-c4ccccc4)[nH]c3=O)c2)ccc1O`, the growth is 81.1% with DU-145 prostate; 20.9% in the test with K-562 leukemia; 90.8% in the test with MALME-3M melanoma; 90.3% in the test on MDA-MB-231 breast; 20% with RXF 393 renal; 66.5% in the test with SF-268 CNS. For the same molecule, the growth is 65.7% in the test with SF-295 CNS, 85.7% with SF-539 CNS, 68.8% with UACC-257 melanoma and 84.7% in the test with M14 melanoma.

With `Fc1ccc(CNc2c3ccccc3nc3ccccc23)cc1F`, the growth in the test with DU-145 prostate is 39.5%; with K-562 leukemia, 12.3%; in the test on MALME-3M melanoma it was 50.7%; with MDA-MB-231 breast, 34.8%; with RXF 393 renal it was 7.37% (active); in the test on SF-268 CNS, 57.2%. Further, the growth in the test with SF-295 CNS is 29.8%; in the test on SF-539 CNS it was 22.1%; with UACC-257 melanoma, 65.1%; in the test on M14 melanoma it was 43.1%.

For the molecule `Clc1cccc(Cl)c1/C=C/c1cc(/C=C/c2c(Cl)cccc2Cl)[nH]n1`, the growth is 17% with DU-145 prostate; 12% with K-562 leukemia; 60.1% with MALME-3M melanoma; 13.1% with MDA-MB-231 breast; 6.46% (active) in the test with RXF 393 renal; 53.2% in the test with SF-268 CNS. In addition, the growth with SF-295 CNS is 20.9%; in the test with SF-539 CNS, -43.7% (active); in the test with UACC-257 melanoma, 58.6%; with M14 melanoma, 5.51% (active).

Consider `O=C(/C=C/c1c(Cl)nc2sccn12)c1ccc(F)c(F)c1`, for which the growth is 96.1% with DU-145 prostate; 48.1% in the test on K-562 leukemia; 113% with MALME-3M melanoma; 81.8% in the test with MDA-MB-231 breast; 69.7% in the test with RXF 393 renal; 81.4% in the test on SF-268 CNS. In addition, the growth with SF-295 CNS was 91.9%; with SF-539 CNS, 96.5%; in the test with UACC-257 melanoma, 73.9%; in the test with M14 melanoma, 87.2%.

Turning to `O=C(Nc1ccc(Nc2ccncc2)cc1)c1ccc(C(=O)Nc2ccc(Nc3ccncc3)cc2)cc1`, the growth is 85.8% in the test on DU-145 prostate; 53.5% with K-562 leukemia; 5.82% (active) with MALME-3M melanoma; 84.4% in the test on MDA-MB-231 breast; 100% in the test on RXF 393 renal; 75% in the test with SF-268 CNS. The growth is 91.7% with SF-295 CNS, 82.6% in the test with SF-539 CNS, 24.2% in the test on UACC-257 melanoma and 44.2% in the test on M14 melanoma.

On to `CC/C=C1/C(=O)C=C[C@@H]1C/C=C\CCCC(=O)O`, for which the growth with DU-145 prostate is 98.3%; with K-562 leukemia, 25.1%; in the test with MALME-3M melanoma, 101%; with MDA-MB-231 breast, 79.4%; in the test on RXF 393 renal it was 110%; with SF-268 CNS, 92.4%. Besides, the growth with SF-295 CNS is 101%; in the test on SF-539 CNS, 101%; in the test on UACC-257 melanoma it was 73.9%; in the test with M14 melanoma it was 77.5%.

Regarding `CN1CCN(CCCOc2ccc3nc(Nc4ccc(F)c(F)c4)ccc3c2)CC1`, the growth in the test with DU-145 prostate is 39.9%; with K-562 leukemia it was -30.3% (active); with MALME-3M melanoma it was 3.13% (active); in the test with MDA-MB-231 breast, -31.6% (active); in the test with RXF 393 renal it was 48.6%; in the test on SF-268 CNS, 46.5%. Also, the growth in the test on SF-295 CNS was -51.4% (active); with SF-539 CNS it was 14.3%; with UACC-257 melanoma, -52.9% (active); in the test with M14 melanoma it was -53.1% (active).

Take `CC(=O)N1N=C(c2ccc(Nc3nc(Nc4ccc(F)cc4)nc(Nc4ccc(F)cc4)n3)cc2)CC1c1cccc([N+](=O)[O-])c1` (stereo not given): the growth with DU-145 prostate is 106%; in the test on K-562 leukemia it was 76.7%; in the test on MALME-3M melanoma, 91.3%; in the test with MDA-MB-231 breast it was 84.6%; in the test with RXF 393 renal it was 81.4%; in the test with SF-268 CNS, 103%. The growth is 482% in the test on SF-295 CNS, 92.9% with SF-539 CNS, 115% in the test on UACC-257 melanoma and 94.1% with M14 melanoma.

Take `COc1ccccc1CNCCCN1C(=O)c2ccc3c4c(ccc(c24)C1=O)C(=O)N(CCCNCCCCN)C3=O`: the growth in the test on DU-145 prostate was -71.1% (active); in the test with K-562 leukemia it was 3.21% (active); with MALME-3M melanoma it was -80.7% (active); with MDA-MB-231 breast, 9.4% (active); in the test with RXF 393 renal, -80.9% (active); in the test on SF-268 CNS, 0.101% (active). Moreover, the growth in the test on SF-295 CNS was 0.192% (active); in the test with SF-539 CNS, -75.3% (active); in the test with UACC-257 melanoma, -71.8% (active); in the test with M14 melanoma it was -80.2% (active).

As for `COC(=O)[C@]12CC[C@@H](C)[C@H](C)[C@@H]1C1=CC[C@@H]3[C@@]4(C)C(C=O)=C[C@@](C)(COC(C)=O)[C@@H]4C(=O)C[C@@]3(C)[C@]1(C)CC2`, the growth was 42.6% in the test with DU-145 prostate; 24.3% with K-562 leukemia; 65.7% in the test with MALME-3M melanoma; 46.8% with MDA-MB-231 breast; 55.8% with RXF 393 renal; 42.2% in the test on SF-268 CNS. For the same molecule, the growth with SF-295 CNS was 32.1%; with SF-539 CNS it was 53.7%; in the test with UACC-257 melanoma, 37.8%; in the test with M14 melanoma, 19.5%.

On to `O=C(Nc1cccc2c(O)c(N=Nc3ccc(S(=O)(=O)Nc4nccs4)cc3)cc(N=Nc3ccc(S(=O)(=O)Nc4nccs4)cc3)c12)C(Cl)Cl`, for which the growth in the test on DU-145 prostate was 33.8%; with K-562 leukemia, 143%; in the test with MALME-3M melanoma, 138%; in the test with MDA-MB-231 breast it was 92.3%; with RXF 393 renal it was 71.2%; in the test on SF-268 CNS, 66.2%. Besides, the growth in the test with SF-295 CNS was 78.2%; with SF-539 CNS, 86.6%; in the test on UACC-257 melanoma, 80.6%; with M14 melanoma, 110%.

In the case of `CCN1C(=O)N(CC)C2C1NN=c1s/c(=C\c3cccs3)c(=O)n12` (stereo not given), the growth with DU-145 prostate is 10.4%; in the test on K-562 leukemia it was 14.5%; with MALME-3M melanoma, 49.1%; in the test with MDA-MB-231 breast, 7.14% (active); in the test with RXF 393 renal it was 11.5%; in the test on SF-268 CNS it was 59.3%. Besides, the growth with SF-295 CNS was 19.3%; in the test on SF-539 CNS it was -3.34% (active); in the test with UACC-257 melanoma it was 74.4%; with M14 melanoma it was 8.36% (active).

For the molecule `C[n+]1cc2cc(C(N)=O)[nH]c3c(=N)c(Cl)c(N)c1c23`, the growth is 69.7% in the test on DU-145 prostate; 53% in the test on K-562 leukemia; 99.1% in the test on MALME-3M melanoma; 53.7% in the test with MDA-MB-231 breast; 73.8% in the test on RXF 393 renal; 64.8% in the test on SF-268 CNS. The growth in the test with SF-295 CNS is 74.1%; in the test with SF-539 CNS it was 90.6%; with UACC-257 melanoma, 45.5%; in the test with M14 melanoma it was 59.9%.

The values are drawn from PubChem BioAssay (NCI).
